# Mdm2-MdmX inh: inhibitors of human Mdm2/MdmX interaction; O15151+Q00987; SaOS-2 split-luciferase Mdm2/MdmX complementation, luminescence; inhibition, % at 8 µM; 330,000 tested, 3% active;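 active means inhibition of at least 50% at 8 µM in the primary screen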
# Target sequence (O15151 whole entry, looked up): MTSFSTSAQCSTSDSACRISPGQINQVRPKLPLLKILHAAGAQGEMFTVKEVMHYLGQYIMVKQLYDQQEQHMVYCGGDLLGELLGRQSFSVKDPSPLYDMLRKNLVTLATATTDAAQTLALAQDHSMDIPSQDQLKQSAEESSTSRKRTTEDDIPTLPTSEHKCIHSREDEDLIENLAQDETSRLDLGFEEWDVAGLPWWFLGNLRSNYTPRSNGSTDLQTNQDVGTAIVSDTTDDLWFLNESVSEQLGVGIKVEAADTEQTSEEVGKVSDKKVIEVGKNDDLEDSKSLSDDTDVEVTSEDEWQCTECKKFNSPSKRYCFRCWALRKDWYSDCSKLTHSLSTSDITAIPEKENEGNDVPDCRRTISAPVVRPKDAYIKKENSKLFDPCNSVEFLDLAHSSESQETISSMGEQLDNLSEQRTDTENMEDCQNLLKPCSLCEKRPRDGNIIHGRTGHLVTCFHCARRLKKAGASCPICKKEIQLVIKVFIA
# Target sequence (Q00987 whole entry, looked up): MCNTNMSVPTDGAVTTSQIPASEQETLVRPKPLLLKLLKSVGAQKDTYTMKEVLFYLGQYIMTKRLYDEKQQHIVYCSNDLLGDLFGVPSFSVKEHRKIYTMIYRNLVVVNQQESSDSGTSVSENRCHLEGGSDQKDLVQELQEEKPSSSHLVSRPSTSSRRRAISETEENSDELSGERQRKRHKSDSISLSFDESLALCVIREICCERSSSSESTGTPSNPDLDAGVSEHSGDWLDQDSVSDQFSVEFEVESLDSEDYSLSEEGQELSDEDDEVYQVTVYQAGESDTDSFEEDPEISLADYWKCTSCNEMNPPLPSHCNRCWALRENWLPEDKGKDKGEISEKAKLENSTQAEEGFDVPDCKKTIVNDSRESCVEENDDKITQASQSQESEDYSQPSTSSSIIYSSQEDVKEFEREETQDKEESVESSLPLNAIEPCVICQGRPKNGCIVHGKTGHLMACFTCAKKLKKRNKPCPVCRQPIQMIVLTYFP
# Jurkat NFkB inh: lowers PMA/ionomycin-induced NF-kB signal in Jurkat cells; inhibition, % at 4 µM; PMA/ionomycin-induced NF-kB luciferase reporter, luminescence; 330,000 tested, 0.53% active; in the data active means inhibition above about 50%
# Gli-Sufu block: blocks Gli-Sufu signaling in a luciferase reporter; inhibition, % at 5 µM; 340,000 tested, 0.74% active; Sufu-KO-LIGHT fibroblasts, Gli luciferase reporter luminescence;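 active means inhibition above about 55%, limit read from the data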
# Shn3 inh set2: reduces Shn3 3'UTR luciferase signal in osteoblasts; Clone20 osteoblast Shn3 3'UTR firefly luciferase, 24 h; inhibition, % at 12.5 µM; 360,000 tested, 0.52% active;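 active means mean inhibition of at least 75% with every replicate also reaching 75%; inconclusive means mean inhibition at least 75% but some replicate below; inactive means mean inhibition below 75%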
# 697 NFkB inh: lowers PMA/ionomycin-induced NF-kB signal in 697 B cells; 697 B-cell NF-kB luciferase reporter, 16 h; inhibition, % at 4 µM; 330,000 tested, 0.33% active; AID 435022; in the data active means inhibition above about 35%
# Mdm2 MdmX conf: human Mdm2/MdmX binding inhibition, confirmed; 10,000 tested, 55% active; inhibition, % at 8 µM; shares compounds with Mdm2-MdmX inh; luminescent assay; AID 489028; in the data active means inhibition above about 40%
# Full FLuc ctr: counter-screen for Mdm2/MdmX inhibitors: full-length luciferase. SaOS-2 full-length luciferase counterscreen, luminescence. 6,200 tested, 77% active. inhibition, % at 8 µM. shares compounds with Mdm2-MdmX inh;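 active means mean inhibition at 8 µM reaching about 37%, which flags the compound as non-specific, limit read from the data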;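 further: p53-null SaOS-2 cells with luciferase driven by a doxycycline-inducible promoter; compound on cells about two nights before reading with doxycycline added after day one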
# Hits are given with their value; n = inactive; u = inconclusive; x = not tested or not shown. Hits are enriched below; roughly 3.8% of the tested compounds scored in any of these assays.
SMILES,Mdm2-MdmX inh,Jurkat NFkB inh,Gli-Sufu block,Shn3 inh set2,697 NFkB inh,Mdm2 MdmX conf,Full FLuc ctr
CC12CCC(C(=O)OC3CCCCC3)(OC1=O)C2(C)C (centres undefined),n,n,n,n,n,x,x
CN(Cc1ccc(F)cc1)C(=O)c1cccc(OCc2ccccc2)c1,n,n,n,n,n,x,x
COc1ccc(NC(=O)c2sc(-c3ccccc3)nc2C)c(OC)c1,n,n,n,n,n,x,x
CS(=O)(=O)c1ccc(C(=O)OCc2nnc(-c3ccc(Cl)cc3)o2)cc1[N+](=O)[O-],96.2,n,n,n,n,59.6,n
CCN(CC)C(=O)C1=C(C)N(Cc2ccc(OC)cc2)C(=O)C(CC(=O)NC(c2ccccc2)c2ccccc2)C1 (centres undefined),x,x,x,n,x,x,x
O=C(Nc1cccc(S(=O)(=O)N2CCOCC2)c1)c1ccc(Cl)nc1,n,n,n,n,n,x,x
COc1ccc(/C=C/C(O)=C2/C(=O)N(C)C3(C)CC2c2ccccc2O3)cc1 (centres undefined),73,n,n,n,n,n,x
CN(CCOc1ccc(Cl)cc1)C(=O)Cc1ccc(S(=O)(=O)N2CCOCC2)s1,n,n,n,n,n,x,x
Nc1nc(CCl)nc(Nc2ccc3ccccc3c2)n1,x,x,n,n,x,x,x
O=C(Nc1ccc([N+](=O)[O-])cc1)C(Cc1ccccc1)N1C(=O)c2cccc3cccc(c23)C1=O (centres undefined),62.9,n,n,n,n,n,x
COC(=O)c1ccc(C2c3c(n[nH]c3C)C(=O)N2c2ccc(C)cc2)cc1 (centres undefined),74.0,n,n,n,n,47.4,43.4
CN(C)CCNc1ncnc2oc(-c3ccccc3)c(-c3ccccc3)c12,n,n,n,n,n,x,x
COc1nc(-c2ccc(Cl)cc2)ccc1-c1noc(-c2ccco2)n1,53.7,n,n,n,n,n,x
COc1ccc(-n2c(C)cc(/C=C3\SC(=S)N(Cc4ccco4)C3=O)c2C)cc1,x,x,n,n,x,x,x
O=C(Nc1ccccc1)Nc1cc(Cl)cc(Cl)c1,91,n,n,n,n,80,n
O=C(Nc1ncc([N+](=O)[O-])s1)c1ccc2c(c1)OCO2,75,n,n,n,n,69,64
O=Nc1c(O)n(Cc2ccc(Cl)cc2)c2ccccc12,51,n,n,n,n,n,x
COc1ccccc1N1CCN(Cc2cc(Br)c(O)c3ncccc23)CC1,60.9,n,57.6,n,n,59.9,59.8
CN(CC#CC1(O)c2ccccc2-c2ccccc21)Cc1ccccc1,n,n,n,n,n,x,x
COC(=O)COc1ccc(/C=C2/SC(=O)N(CC(=O)N3CCCC3)C2=O)cc1Br,56,n,n,n,n,n,x
CCN1C(=O)[C@H]2[C@@H](c3ccc(-c4ccc(Cl)c(Cl)c4)c(OC)c3)N3CCCC[C@@]3(C(=O)OC)[C@H]2C1=O,65.8,n,n,n,n,n,x
O=C(c1ccccc1Cl)N1CCN(c2ncccn2)CC1,n,n,n,n,n,x,x
O=C(NC1CCCC1)c1cc2nc(-c3ccccc3)cc(-c3ccccc3)n2n1,55,n,n,n,n,n,x
CCN1C(=NCCCCO)N[C@@H](c2cccc(C(F)(F)F)c2)C(C(=O)OC)=C1C,n,n,n,n,n,x,x
CCN(CC)C(=O)c1ccc2nc3ccccc3nc2c1,n,n,n,n,n,x,x
SMILES,Mdm2-MdmX inh,Jurkat NFkB inh,Gli-Sufu block,Shn3 inh set2,697 NFkB inh,Mdm2 MdmX conf,Full FLuc ctr
COc1ccc(NC(=O)c2cc3c(=O)n(C)c4ccccc4c3n2C)cc1Cl,62,n,n,n,n,n,x
CC(=O)Nc1ccc(SCCN2CC[C@@H](C)CCC2=O)cc1,n,n,n,n,n,x,x
CCCCNc1c(-c2ccc(-c3ccc(C(C)=O)cc3)c(OC)c2)nc2cc(C)ccn12,n,n,n,n,n,x,x
Cc1cccc(/C=C/C(=O)c2cc(Br)ccc(=O)c2O)c1,54,n,n,n,n,n,73
Oc1ccc(CN2CCN(c3ccccc3)CC2)c2cccnc12,78.3,n,n,n,n,65.5,66.7
COc1ccc2oc(C(=O)OCC(=O)NCc3ccc(OC)c(OC)c3)c(C)c2c1,n,n,n,n,n,x,x
COc1ccc(CCNC(=O)COC(=O)c2cc(OC)c(OC)cc2OC)cc1OC,n,n,n,n,n,x,x

# Assay outcomes: PubChem BioAssay, several laboratories
